Measured values: PubChem BioAssay
Active and inactive are the calls of the source. Unless noted, how the calls were made is not given here.

Key:
[1] = resazurin metabolic signal in HepG2 cells – cell-based, resazurin fluorescence, 24 h, PK04 Diversity Set, profiling panel (AID 1172); settings: HepG2 viability, higher = more signal; further: test concentration not given here
[2] = budding yeast growth changes without added modifier – OD600, strain BY4716, 24 h, basal condition, primary screen (AID 1173); settings: S. cerevisiae BY4716 growth, OD600, 24 h; higher = more signal, called active from +8 up or from −8 down
[3] = viability profiling in MM1S myeloma cells – cell-based, resazurin fluorescence, basal, 24 h, PK04 Diversity Set, profiling panel (AID 1174); settings: higher = more signal, called active from +8 up or from −8 down;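 further: MM1S multiple myeloma cell line; test concentration not given here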
[4] = target: Dihydroorotate dehydrogenase (quinone), mitochondrial (Plasmodium falciparum (isolate 3D7)) (UniProt Q08210); test: inhibition of P. falciparum DHODH – biochemical, C-terminal His tag, absorbance 600 nm, primary screen (AID 1175); settings: PfDHODH enzyme, DCIP absorbance 600 nm; higher = more signal, called active from +8 up or from −8 down;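 further: recombinant parasite enzyme with a five histidine tag at its C terminus; test concentration not given here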
Dihydroorotate dehydrogenase (quinone), mitochondrial (Plasmodium falciparum (isolate 3D7)), sequence (Q08210 whole entry, looked up): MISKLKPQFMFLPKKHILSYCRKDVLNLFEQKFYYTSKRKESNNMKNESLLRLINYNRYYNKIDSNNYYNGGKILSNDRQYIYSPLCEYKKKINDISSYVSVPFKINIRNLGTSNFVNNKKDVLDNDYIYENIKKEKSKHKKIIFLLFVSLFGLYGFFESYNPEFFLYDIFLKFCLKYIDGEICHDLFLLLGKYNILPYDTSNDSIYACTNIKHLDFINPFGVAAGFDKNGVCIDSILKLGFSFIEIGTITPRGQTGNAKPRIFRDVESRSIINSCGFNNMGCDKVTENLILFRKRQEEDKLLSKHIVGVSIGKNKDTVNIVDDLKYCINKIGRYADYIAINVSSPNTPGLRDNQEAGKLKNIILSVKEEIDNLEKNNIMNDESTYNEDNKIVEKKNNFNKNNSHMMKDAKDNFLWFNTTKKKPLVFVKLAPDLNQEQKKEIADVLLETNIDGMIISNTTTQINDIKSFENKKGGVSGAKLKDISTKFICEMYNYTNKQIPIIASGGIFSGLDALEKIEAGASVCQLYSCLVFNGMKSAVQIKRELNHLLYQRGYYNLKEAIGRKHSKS

[5] = inhibition of PAO1 biofilm formation – strain PAO1, LB-PBS medium, absorbance 600 nm, primary screen (AID 1176); further: test concentration not given here; settings: P. aeruginosa PAO1 growth/biofilm, A600, 12 h; higher = more signal
[6] = growth modulation of vineyard yeast isolate – strain RM11-1a, OD600, basal, 24 h, primary screen (AID 1177);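 further: cultures grown under basal conditions with no added stressor; test concentration not given here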; settings: S. cerevisiae RM11-1a growth, OD600, 24 h; higher = more signal, called active from +8 up or from −8 down
[7] = growth of efflux-deficient E. coli DRC39 – strain DRC39, OD650, 24 h, E. coli filamentation inducers, primary screen (AID 1178);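 further: growth measured as culture turbidity by optical density at 650 nm; test concentration not given here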; settings: E. coli DRC39 acrAB, higher = more signal, called active from +8 up or from −8 down
[8] = growth of efflux-deficient E. coli DRC39 – strain DRC39, OD650, 48 h, E. coli filamentation inducers, primary screen (AID 1179);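 further: screen aims at cell division blockers that make cells filament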; settings: E. coli DRC39 delta-acrAB growth, higher = more signal, called active from +8 up or from −8 down
[9] = viability profiling in RPMI8226 myeloma cells – cell-based, resazurin fluorescence, basal, 24 h, PK04 Diversity Set, profiling panel (AID 1180); settings: higher = more signal;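 further: RPMI8826 multiple myeloma cell line at 5000 cells per well; test concentration not given here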
[10] = target: E3 ubiquitin-protein ligase XIAP (Homo sapiens) (UniProt P98170); test: small molecules binding XIAP protein – biophysical, small-molecule microarray, fluorescence 635 nm, primary screen (AID 1181); settings: higher = more signal;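 further: score merges 667 nm emission and signal to noise over triplicate slides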
E3 ubiquitin-protein ligase XIAP (Homo sapiens), sequence (P98170 whole entry, looked up): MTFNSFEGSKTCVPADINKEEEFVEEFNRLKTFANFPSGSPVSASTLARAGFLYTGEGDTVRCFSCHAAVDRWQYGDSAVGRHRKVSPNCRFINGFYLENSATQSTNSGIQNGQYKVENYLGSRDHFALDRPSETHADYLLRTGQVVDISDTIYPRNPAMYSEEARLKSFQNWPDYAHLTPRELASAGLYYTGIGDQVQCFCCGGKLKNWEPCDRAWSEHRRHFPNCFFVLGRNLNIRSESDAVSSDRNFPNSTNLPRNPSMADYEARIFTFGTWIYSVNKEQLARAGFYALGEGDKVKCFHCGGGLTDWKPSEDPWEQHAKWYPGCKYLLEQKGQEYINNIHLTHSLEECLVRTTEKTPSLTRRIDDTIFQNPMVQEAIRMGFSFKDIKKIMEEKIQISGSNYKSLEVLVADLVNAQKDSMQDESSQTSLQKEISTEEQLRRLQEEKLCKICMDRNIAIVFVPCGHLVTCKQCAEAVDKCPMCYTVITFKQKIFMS

Structure (SMILES)	z-score [1]	z-score [2]	z-score [3]	composite z-score [4]	z-score [5]	z-score [6]	z-score [7]	z-score [8]	z-score [9]	composite z-score [10]
CC(C)NC(=O)[C@@]1(c2ccc([N+](=O)[O-])cc2)CC(=O)N(CC23CC4CC(CC(C4)C2)C3)[C@@H]1c1ccc(CO)cc1I	-3.37	-0.722 (inactive)	-4.2 (inactive)	-0.304 (inactive)	0.761 (inactive)	0.835 (inactive)	-0.398 (inactive)	-0.226 (inactive)	-4.86	0.0178
COCCOC(=O)N1C(=O)[C@@]2(c3cc(C#CCNC(N)=O)ccc31)[C@H](c1ccc(O)cc1)N1[C@H](c3ccccc3)[C@H](c3ccccc3)OC(=O)[C@H]1[C@@H]2C(=O)N1CCCCCCC1	-0.0455	1.01 (inactive)	-0.172 (inactive)	0.0489 (inactive)	0.553 (inactive)	0.517 (inactive)	0.474 (inactive)	-0.188 (inactive)	-0.336	-0.212
CO[C@@H]1COC(=O)CC=C[C@@H](C)[C@@H]2C=C[C@H](O)[C@@H](COC(=O)[C@H](C)NC(=O)CC=C[C@H]1C)O2	0.592	-0.0997 (inactive)	0.945 (inactive)	-1.15 (inactive)	-0.786 (inactive)	-1 (inactive)	0.574 (inactive)	-0.637 (inactive)	1.61	-0.102
O=C1O[C@@H](c2ccccc2)[C@@H](c2ccccc2)N2[C@@H](c3ccccc3OCCO)[C@]3(C(=O)Nc4ccc(C#CCCO)cc43)[C@@H](C(=O)O)[C@H]12	-0.307	-1.28 (inactive)	0.649 (inactive)	-2.05 (inactive)	-0.681 (inactive)	-0.282 (inactive)	0.0701 (inactive)	-0.781 (inactive)	0.183	0.32
COc1ccc([Si](C)(C)[C@@H]2[C@@H](CC(=O)N3CCC[C@H]3CO)O[C@]3(C(=O)N(Cc4cccc(N5CCC5=O)c4)c4ccccc43)[C@H]2C)cc1	-1.1	-0.0905 (inactive)	-2.64 (inactive)	-3.15 (inactive)	1.19 (inactive)	1.03 (inactive)	0.52 (inactive)	0.388 (inactive)	-3.51	-0.152
CO[C@H]1COC(=O)[C@H](C)COC(=O)CC=C[C@@H](C)[C@H](OC)COC(=O)CC=C[C@@H]1C	-0.194	-0.754 (inactive)	-0.152 (inactive)	-0.365 (inactive)	-0.167 (inactive)	-0.192 (inactive)	0.778 (inactive)	0.804 (inactive)	0.129	-0.0117
O=C1O[C@@H](c2ccccc2)[C@@H](c2ccccc2)N2[C@@H](c3ccc(O)cc3)[C@]3(C(=O)Nc4ccccc43)[C@@H](C(=O)O)[C@H]12	-0.253	-0.922 (inactive)	-0.14 (inactive)	-1.42 (inactive)	0.697 (inactive)	-0.472 (inactive)	-0.0134 (inactive)	-0.831 (inactive)	0.393	0.125
CO[C@H]1O[C@H](CO)[C@@H](OC(=O)Nc2ccc(C#N)cc2)[C@H](OC(=O)c2cc3ccccc3[nH]2)[C@H]1OC(=O)c1cc2ccccc2[nH]1	-0.115	-1.05 (inactive)	-1.76 (inactive)	-1.68 (inactive)	1.63 (inactive)	-1.67 (inactive)	2.96 (inactive)	2.93 (inactive)	-1.7	-0.0448
CC(CCN1CCCCc2nc(C)c(C)cc21)=NOC(C)CN1CCCCc2nc(C)c(C)cc21 (stereo not given)	0.149	-0.211 (inactive)	-0.29 (inactive)	0.159 (inactive)	0.216 (inactive)	0.596 (inactive)	0.5 (inactive)	-0.024 (inactive)	0.643	0.24
CC(CCN1CCc2nc(-c3ccccc3)c(-c3ccccc3)cc2C1)=NO[C@@H](C)c1cn([C@H](CO)Cc2ccccc2)nn1	-1.41	-3.25 (inactive)	-0.996 (inactive)	-1.81 (inactive)	-0.23 (inactive)	-2.23 (inactive)	-0.249 (inactive)	-0.147 (inactive)	-0.914	-0.376
